# Results with a measured potency or affinity are listed apart. Values without a mark were called inactive. The rule behind the calls is not given here.
# Test: viability loss in HEK293 cells – cell-based, plate reader, cherry-picked samples, cytotoxicity control, dose response (AID 743446)
# Conditions: stronger effect = lower value; at 26 µM unless noted
row,SMILES,max activity
1,CN(C)c1cccc(C(=O)Nc2nc3ccccc3[nH]2)c1,39.2% [at 12 µM]
2,Cc1ccccc1-c1ccc([C@H]2[C@@H](CO)N3CCCCN(S(=O)(=O)c4ccc(F)cc4)C[C@@H]23)cc1,-101%
3,C=CCN1CCN(C(=O)CCCc2ccccc2)CC1,69.3% [at 12 µM]
4,N#C[C@@H]1[C@H](c2ccc(C#Cc3ccccc3F)cc2)[C@@H](CO)N1C(=O)C1CCCC1,-15.6%
5,CC(=O)N1CCCCN2[C@H](CO)[C@H](c3ccc(-c4cccc(C)c4)cc3)[C@@H]2C1,30.5% [at 1.6 µM]
6,CCOc1ccc(-c2cnc3ccccc3n2)cc1,16.5% [at 0.38 µM]
7,COc1ccc(-c2noc(CCC(=O)N3CCN(c4ccc(Cl)cc4)CC3)n2)cc1,26.2% [at 12 µM]
8,CC1CCCN(c2ncnc3c2cnn3-c2ccccc2)C1 (stereo not drawn),-23.6% [at 12 µM]
9,O=C(CCc1nnc(CCCCc2ccccc2)o1)N1CCCC(O)C1 (stereo not drawn),-17.7% [at 0.1 µM]
10,CO[C@H]1CN(C)C(=O)c2ccc(NC(=O)C3CC3)cc2OC[C@@H](C)N(C(=O)Cc2ccccn2)C[C@H]1C,22% [at 1.6 µM]
11,C[C@H]1CCCCO[C@@H](CN(C)C(=O)Nc2ccccc2)[C@@H](C)CN([C@@H](C)CO)C(=O)c2cc(NC(=O)NC3CCCCC3)ccc2O1,12.4% [at 0.05 µM]
12,Cc1nc2c(OCCC3CCCCC3)cccn2c1N(C)C(=O)CCC1CCCC1,-22.5% [at 6 µM]
13,COc1cc(NC(=O)c2cccs2)c(C(=O)OCC(=O)c2cc(C)n(-c3ccccc3)c2C)cc1OC,17.2%
14,CC(=O)c1ccc(NC(=O)c2noc3c2CCC3)cc1,12.6% [at 0.1 µM]
15,COc1ccc(-c2cc(C(=O)N3CCCC3)no2)cc1,30.6% [at 0.195 µM]
16,Cc1ccc2nc(-c3ccc(NC(=O)COC(=O)c4ccco4)cc3)sc2c1,-11.7% [at 1.6 µM]
17,CNCc1ccccc1Sc1ccc(O)c(O)c1,-16.4%

row,SMILES,max activity
1,O=C(CCCc1ccccc1)Nc1cccc(C(=O)O)c1,48.9%
2,O=C(Nc1nc2ccccc2[nH]1)c1ccc(Cl)cc1,71.5% [at 0.8 µM]
3,O=c1[nH]c(CSc2ccccn2)nc2c1oc1ccccc12,-17.8%
4,Cc1cc(C)c(C)c(S(=O)(=O)N2CCN(c3ncnc4ccccc34)CC2)c1C,62% [at 1.6 µM]
5,COCCn1c(C)cc(C(=O)CSc2nnnn2C2CCCC2)c1C,21%
6,CO[C@H]1CN(C)C(=O)c2ccc(NC(=O)c3ccc(-c4ccccc4)cc3)cc2OC[C@@H](C)NC[C@@H]1C,20.6% [at 0.8 µM]
7,N#C[C@@H]1[C@H](c2ccc(C#Cc3cccc(F)c3)cc2)[C@@H](CO)N1C(=O)C1CC1,10.4% [at 12 µM]
8,C[C@H]1CCCCO[C@H](CN(C)C(=O)Nc2cccc3ccccc23)[C@@H](C)CN([C@@H](C)CO)C(=O)c2cc(NS(=O)(=O)c3cn(C)cn3)ccc2O1,21.9% [at 0.05 µM]
9,Cn1cnc(S(=O)(=O)N2C[C@@H](O)COC[C@H]3O[C@H](CC(=O)NC4CCCC4)CC[C@@H]32)c1,13.5% [at 0.38 µM]
10,COc1ccc2sc(NC(=O)c3ccco3)nc2c1,18.6% [at 0.05 µM]
11,CC[C@H](CO)Oc1cc(NCc2ccc(Cl)c(Cl)c2)c2ncn(C(C)C)c2c1,27.3% [at 0.05 µM]
12,CCOC(=O)c1cn2nc(N3CCCC3)ccc2n1,-7.31% [at 6 µM]
13,C[C@H](CO)N1C[C@H](C)[C@H](CN(C)C(=O)Nc2cccc3ccccc23)OCCCC[C@H](C)Oc2ccc(NC(=O)CCC(F)(F)F)cc2C1=O,78.9%
14,CO[C@@H]1CN(C)C(=O)c2ccc(NC(=O)C3CC3)cc2OC[C@@H](C)NC[C@@H]1C,12% [at 3 µM]
15,O=C(CSc1nc2ccccc2[nH]1)Nc1nc(-c2cccc(Br)c2)cs1,46.2% [at 1.6 µM]
16,COc1ccc(-c2cc3nc(CCl)[nH]c(=O)c3s2)cc1,-60.9%

# Source: PubChem BioAssay AID743446 (Broad Institute, 2014)
